# Test results from PubChem BioAssay.
# Where “and” joins values, the source holds several entries; their conditions need not be identical. Identical values can stand only once. Inconclusive results are not listed. Calls of active or inactive are those of the source. Unless noted, no cut-off is given here; in the data, nearly all actives have AC50 up to about 26 µM.
# Key:
# [1] = target: ATP-dependent translocase ABCB1 (Homo sapiens) (UniProt P08183); assay: P-glycoprotein substrate transport blockade – cell-based (AID 377; in the data active = fluorescence slope change above about 50%); conditions: MDR1-expressing cells, fluorescent substrate accumulation slope; stronger effect = higher value; concentration not given here
# [2] = compounds altering circadian rhythm period length – cell-based, LOPAC library, luminescence reporter (AID 2774; call rule not given here;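 note: values are relative to mean of DMSO wells on each plate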); conditions: circadian reporter cells, at 7 µM, actives lie on both sides
# [3] = test system: Hepatitis C virus NS3 helicase; assay: blockers of NS3h binding to ssDNA – biochemical, fluorescence polarization, LOPAC1280 library, primary screen (AID 687035; in the data active = inhibition above about 37%); conditions: Purified HCV NS3 helicase, Cy5-dT15 ssDNA binding fluorescence polarization; stronger effect = higher value; concentration not given here
# [4] = compounds altering Cy5-DNA-NS3h complex signal – biochemical, LOPAC1280, artefact control for HCV NS3 helicase inhibitor project (AID 687037; call rule not given here); conditions: Cy5-DNA-NS3h complex fluorescence interference counterscreen
# [5] = blockers of cellular phospholipid synthesis – cell-based, LOPAC library, screen 4, primary screen (AID 1347384; call rule not given here); conditions: animal cells, phospholipid biosynthesis inhibition screen; at 10 µM
# [6] = viability loss in pontine glioma line – cell-based, SU-DIPG-XVII, MIPE5.0, CellTiter-Glo, qHTS, dose response (AID 1347060); conditions: CellTiter-Glo ATP luminescence;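 for AC50: cells exposed to compound for 48 hours before viability readout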
# [7] = viability loss in pontine glioma line – cell-based, SU-DIPG-XXV, MIPE5.0, CellTiter-Glo, qHTS, dose response (AID 1347065); conditions: CellTiter-Glo ATP luminescence;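 note: cells exposed to compound for 48 hours before ATP readout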
# [8] = growth inhibition of DIPG cells – cell-based, MIPE4.0 library, CellTiter-Glo luminescence, qHTS (AID 1347066; cut-off not given, nearly all actives have AC50 up to about 30 µM;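 note: cells exposed to compound for 48 hours before readout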); conditions: SU-DIPG-VI viability, CellTiter-Glo ATP luminescence
# [9] = JHH-DIPG-1 glioma cell viability, MIPE5.0 library, CellTiter-Glo luminescence, qHTS (AID 1347067); conditions: JHH-DIPG-1 glioma viability, CellTiter-Glo ATP luminescence;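 note: cells exposed to compound for 48 hours before readout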
# [10] = growth inhibition of DIPG cells – cell-based, MIPE5.0 library, qHTS (AID 1347068; cut-off not given, nearly all actives have IC50 up to about 30 µM); conditions: SU-DIPG-XXV viability
# [11] = blockers of polyQ-driven CASP3 activation – cell-based (AID 1583); conditions: polyglutamine-induced caspase-3 activation, cell assay; stronger effect = higher value;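 tested at 10 µM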
# [12] = yeast 75Q aggregation reduction – 75Q-TubU reporter (AID 1593); conditions: Yeast 75Q polyglutamine aggregation reporter
# [13] = blockers of cytochrome c efflux from mitochondria – biochemical, purified mitochondria (AID 1603); conditions: stronger effect = lower value;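 note: mouse liver mitochondria challenged with calcium chloride; signal normalized to the plate average as 100%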
# [14] = polyglutamine aggregate formation blockers (AID 1604); conditions: polyglutamine-induced protein aggregation inhibition assay; stronger effect = higher value; tested at 2.5 µM
# [15] = growth inhibition, single agents and combos, CRL2098, cell-based, BGB or cisplatin IC20 combos, synergistic combos for chromothripsis tumors (AID 1671454; in the data active = inhibition above about 80%;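 note: cells exposed for 96 h before readout; 0% = vehicle DMSO and 100% = killing by high DMSO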); conditions: CRL2098 osteosarcoma cells, drug combinations, stronger effect = higher value
# [16] = growth inhibition, single agents and combos, HD-MB03, cell-based, BGB or cisplatin IC20 combos, synergistic combos for chromothripsis tumors (AID 1671455; in the data active = inhibition above about 83%;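 note: 0% = vehicle DMSO and 100% = high DMSO as cytotoxic control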); conditions: HD-MB03 medulloblastoma cells, stronger effect = higher value
# [17] = growth inhibition, single agents and combos, UWB1.289, cell-based, BGB or cisplatin combos, synergistic combos for chromothripsis tumors (AID 1671456; in the data active = inhibition above about 80%;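 note: cells exposed to compound for four days; 0% = vehicle DMSO and 100% = killing by high DMSO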); conditions: UWB1.289 ovarian carcinoma cells, stronger effect = higher value
# [18] = growth inhibition, single agents and combos, LFS_MB_2R, cell-based, cisplatin combos, synergistic combos for chromothripsis tumors (AID 1671457; in the data active = inhibition above about 80%;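 note: cells exposed to compound for four days before readout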); conditions: LFS_MB_2R medulloblastoma cells, stronger effect = higher value
# [19] = UWB1.289_BRCA1 ovarian cancer growth, cell-based, BGB or cisplatin combinations (AID 1671459; in the data active = inhibition above about 80%); conditions: UWB1.289 BRCA1 ovarian carcinoma, drug combinations, stronger effect = higher value
# [20] = drug combination toxicity in non-malignant astrocytes – cell-based, BGB or cisplatin IC20 combos, cytotoxicity control for chromothriptic childhood tumor combination screen (AID 1671460; in the data active = inhibition above about 80%;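 note: cells exposed to compounds for 96 hours before viability readout; 0% = vehicle and 100% = killing control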); conditions: Human astrocytes, viability inhibition, drug combinations, at 0.5 µM, stronger effect = higher value
# ATP-dependent translocase ABCB1 (Homo sapiens), sequence (P08183 whole entry, looked up): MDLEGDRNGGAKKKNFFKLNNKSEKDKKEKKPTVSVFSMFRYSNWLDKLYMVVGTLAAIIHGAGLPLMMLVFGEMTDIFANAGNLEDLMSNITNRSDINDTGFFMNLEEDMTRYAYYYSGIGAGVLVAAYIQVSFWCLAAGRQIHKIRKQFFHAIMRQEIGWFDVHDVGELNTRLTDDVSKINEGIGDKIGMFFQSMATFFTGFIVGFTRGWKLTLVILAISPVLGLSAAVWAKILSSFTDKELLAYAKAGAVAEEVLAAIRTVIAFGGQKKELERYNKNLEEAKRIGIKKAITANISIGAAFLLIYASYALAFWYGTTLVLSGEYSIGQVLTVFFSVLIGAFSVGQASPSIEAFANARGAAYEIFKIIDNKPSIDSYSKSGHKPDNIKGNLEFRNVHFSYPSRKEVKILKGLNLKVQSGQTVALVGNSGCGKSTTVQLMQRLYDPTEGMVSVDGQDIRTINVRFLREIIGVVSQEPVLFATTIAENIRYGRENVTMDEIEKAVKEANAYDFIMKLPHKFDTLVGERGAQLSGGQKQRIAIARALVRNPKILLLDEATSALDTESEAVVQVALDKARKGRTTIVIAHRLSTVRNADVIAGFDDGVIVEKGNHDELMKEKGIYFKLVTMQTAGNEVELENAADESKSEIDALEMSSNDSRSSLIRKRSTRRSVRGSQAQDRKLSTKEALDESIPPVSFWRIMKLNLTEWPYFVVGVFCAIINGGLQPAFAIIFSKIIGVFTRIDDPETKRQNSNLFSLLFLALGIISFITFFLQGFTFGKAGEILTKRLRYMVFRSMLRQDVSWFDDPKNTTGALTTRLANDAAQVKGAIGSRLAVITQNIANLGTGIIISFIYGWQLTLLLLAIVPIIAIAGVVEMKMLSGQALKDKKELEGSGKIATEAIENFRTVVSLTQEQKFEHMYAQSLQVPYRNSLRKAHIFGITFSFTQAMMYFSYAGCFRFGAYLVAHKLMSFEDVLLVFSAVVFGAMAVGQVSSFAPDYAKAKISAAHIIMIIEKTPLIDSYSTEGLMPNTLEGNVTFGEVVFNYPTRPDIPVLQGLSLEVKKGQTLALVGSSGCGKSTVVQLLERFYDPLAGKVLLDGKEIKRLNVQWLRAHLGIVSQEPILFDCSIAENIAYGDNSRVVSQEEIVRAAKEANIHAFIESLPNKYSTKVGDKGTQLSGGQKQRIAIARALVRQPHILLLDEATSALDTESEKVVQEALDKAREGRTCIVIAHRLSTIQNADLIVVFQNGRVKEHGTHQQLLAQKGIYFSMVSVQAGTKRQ
compound,measurement,setting,value
CC(C)C[C@H]1C(=O)N2CCC[C@H]2[C@]2(O)O[C@](NC(=O)[C@@H]3C=C4c5cccc6[nH]c(Br)c(c56)C[C@H]4N(C)C3)(C(C)C)C(=O)N12,fluorescence slope change,[1],115% (active)
same,period change,[2],0.365 h (inactive)
same,inhibition,[3],2% (inactive)
same,fluorescence ratio (interference),[4],0.9 (inactive)
same,outcome,[5],inactive
CC(C)(O)CC[C@@H](O)[C@](C)(O)[C@H]1CC[C@@]2(O)C3=CC(=O)[C@@H]4C[C@@H](O)[C@@H](O)C[C@]4(C)[C@H]3CC[C@]12C,outcome,[6],inactive
same,outcome,[7],inactive
same,outcome,[8],inactive
same,outcome,[9],inactive
same,outcome,[10],inactive
CC(=O)[C@H]1CC[C@H]2[C@@H]3CCC4=CC(=O)CC[C@]4(C)[C@H]3CC[C@]12C,fluorescence slope change,[1],82.5% (active)
same,period change,[2],0.25 h (inactive)
same,inhibition,[3],-4% (inactive)
same,fluorescence ratio (interference),[4],0.9 (inactive)
same,outcome,[5],inactive
C[C@@]12C[C@@]3(O)O[C@@H](O1)[C@]1(COC(=O)c4ccccc4)[C@H]3C[C@@]12O[C@@H]1O[C@H](CO)[C@@H](O)[C@H](O)[C@H]1O,outcome,[8],inactive
O=C(O)c1cc(=O)c2ccccc2[nH]1,inhibition,[11],-5.47%
same,score,[12],1.02
same,cytochrome c release ratio,[13],0.92
same,inhibition of aggregation,[14],69.7%
same,period change,[2],0.025 h (inactive)
same,inhibition,[3],-6% (inactive)
same,fluorescence ratio (interference),[4],1 (inactive)
same,outcome,[5],inactive
CN[C@H](CC(C)C)C(=O)N[C@H]1C(=O)N[C@@H](CC(N)=O)C(=O)N[C@H]2C(=O)N[C@H]3C(=O)N[C@H](C(=O)N[C@H](C(=O)O)c4cc(O)cc(O)c4-c4cc3ccc4O)[C@H](O)c3ccc(c(Cl)c3)Oc3cc2cc(c3O[C@@H]2O[C@H](CO)[C@@H](O)[C@H](O)[C@H]2O[C@H]2C[C@](C)(N)[C@H](O)[C@H](C)O2)Oc2ccc(cc2Cl)[C@H]1O,period change,[2],-0.05 h (inactive)
same,inhibition,[3],-5% (inactive)
same,fluorescence ratio (interference),[4],1 (inactive)
same,outcome,[6],inactive
same,outcome,[7],inactive
same,outcome,[9],inactive
same,outcome,[10],inactive
same,outcome,[5],inactive
C[C@H](CCC(=O)O)[C@H]1CC[C@H]2[C@@H]3[C@H](O)C[C@@H]4C[C@H](O)CC[C@]4(C)[C@H]3CC[C@]12C,outcome,[6],inactive
same,outcome,[8],inactive
same,outcome,[9],inactive
same,outcome,[10],inactive
C[C@H]1O[C@@H](O[C@H]2[C@@H](O)C[C@H](O[C@H]3[C@@H](O)C[C@H](O[C@H]4CC[C@@]5(C)[C@H](CC[C@@H]6[C@@H]5C[C@@H](O)[C@]5(C)[C@@H](C7=CC(=O)OC7)CC[C@]65O)C4)O[C@@H]3C)O[C@@H]2C)C[C@H](O)[C@@H]1O,fluorescence slope change,[1],24.1% (inactive)
same,AC50,[6],166 nM (active)
same,AC50,[7],166 nM (active)
same,AC50,[8],95.9 nM (active)
same,AC50,[9],66.1 nM (active)
CC(C)(S)[C@@H](N)C(=O)O,outcome,[6],inactive
same,outcome,[7],inactive
same,outcome,[8],inactive
same,outcome,[9],inactive
same,outcome,[10],inactive
C[C@H]1C[C@H]2[C@@H]3CCC4=CC(=O)C=C[C@]4(C)[C@@]3(F)[C@@H](O)C[C@]2(C)[C@@]1(O)C(=O)CO,fluorescence slope change,[1],18% (inactive)
same,outcome,[8],inactive
COc1cc(NS(C)(=O)=O)ccc1Nc1c2ccccc2nc2ccccc12,period change,[2],-0.215 h (inactive)
same,inhibition,[3],-8% (inactive)
same,fluorescence ratio (interference),[4],0.9 (inactive)
same,AC50,[6],934 nM (active)
same,AC50,[7],11800 nM (active)
same,AC50,[9],16600 nM (active)
same,outcome,[5],inactive
same,inhibition,[15]; at 0.5 µM,3.39% (inactive) and -17.2% (inactive)
same,inhibition,"[15]; measured here: combination with BGB at IC20, at 0.5 µM",5.83% and -2.6%
same,inhibition,"[15]; measured here: combination with cisplatin at IC20, at 0.5 µM",6.88% and -21.3%
same,inhibition,[16]; at 0.5 µM,89.9% (active) and 92.8% (active)
same,inhibition,"[16]; measured here: combo with BGB at IC20, at 0.5 µM",85.2% and 89.8%
same,inhibition,"[16]; measured here: combo with cisplatin at IC20, at 0.5 µM",93.1% and 93.7%
same,inhibition,[17]; at 0.5 µM,34.8% (inactive) and 27.8% (inactive)
same,inhibition,"[17]; measured here: inhibition with BGB combination, at 0.05 µM",-10.9% and -18.9%
same,inhibition,"[17]; measured here: inhibition with cisplatin combination, at 0.05 µM",5.17% and -0.785%
same,inhibition,[18]; at 0.5 µM,-7.33% (inactive) and -4.82% (inactive)
same,inhibition,"[18]; measured here: combination with cisplatin, at 0.5 µM",-3.1% and -25.3%
same,inhibition,"[18]; measured here: combination with cisplatin, at 5 µM",21% and 20.3%
same,inhibition,"[19]; BGB combination, concentration series, at 5 µM",79.6% and 77.5%
same,inhibition,[19]; at 0.5 µM,31% (inactive) and 27.1% (inactive)
same,inhibition,"[19]; cisplatin combination, concentration series, at 5 µM",109% and 107%
same,inhibition,[20],47.7% (inactive) and 54% (inactive)
same,inhibition,[20]; measured here: combo with BGB IC20,46.6% and 56.1%
same,inhibition,[20]; measured here: combo with cisplatin IC20,26.6% and 33.1%
O=C1c2c(O)cccc2[C@H]([C@@H]2O[C@H](CO)[C@@H](O)[C@H](O)[C@H]2O)c2cc(CO)cc(O)c21,outcome,[8],inactive
COc1ccc(-c2cc(=O)c3c(O)cc(O[C@@H]4O[C@H](CO[C@@H]5O[C@@H](C)[C@H](O)[C@@H](O)[C@H]5O)[C@@H](O)[C@H](O)[C@H]4O)cc3o2)cc1O,outcome,[6],inactive
same,outcome,[7],inactive
same,outcome,[8],inactive
same,outcome,[9],inactive
same,outcome,[10],inactive
CCCn1c(=O)c2[nH]c(C3CCCC3)nc2n(CCC)c1=O,inhibition,[11],8.56%
same,score,[12],1.24
same,cytochrome c release ratio,[13],0.92
same,inhibition of aggregation,[14],1.59%
same,period change,[2],-0.025 h (inactive)
same,inhibition,[3],0% (inactive)
same,fluorescence ratio (interference),[4],1 (inactive)
same,outcome,[5],inactive
